This is one part of a sample in which hits are shown more often than they occur.
ST2 inh: IL1RL1 inhibition. AID 1259354. inhibition, % for hits at 17 µM. Q01638. AlphaLISA ST2-Fc/biotin-IL-33 interaction, 1 h. hit rate 2.3% among 78,000; in the data active = inhibition above about 30%
Target sequence (Q01638 whole entry, looked up): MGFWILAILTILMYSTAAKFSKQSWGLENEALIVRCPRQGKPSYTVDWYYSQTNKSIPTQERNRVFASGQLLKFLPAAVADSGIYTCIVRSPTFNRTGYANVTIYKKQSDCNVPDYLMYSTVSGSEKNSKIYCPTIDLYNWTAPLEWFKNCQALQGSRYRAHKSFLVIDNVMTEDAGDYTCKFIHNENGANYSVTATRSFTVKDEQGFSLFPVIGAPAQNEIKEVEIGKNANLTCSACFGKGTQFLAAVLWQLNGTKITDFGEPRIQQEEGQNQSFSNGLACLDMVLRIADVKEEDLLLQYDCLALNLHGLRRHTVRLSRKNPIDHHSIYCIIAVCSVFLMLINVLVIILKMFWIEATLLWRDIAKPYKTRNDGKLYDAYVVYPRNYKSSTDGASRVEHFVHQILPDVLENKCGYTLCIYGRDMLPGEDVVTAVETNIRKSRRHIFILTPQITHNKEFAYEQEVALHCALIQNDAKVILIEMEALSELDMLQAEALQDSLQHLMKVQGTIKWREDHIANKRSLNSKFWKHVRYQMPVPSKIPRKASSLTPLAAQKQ
Starred values were filed as active, the others as inactive; i = inactive; ! = repeats disagree.

SMILES	ST2 inh
CC[C@H]1CN(C(=O)c2cccnc2N2CCOCC2)CC[C@@]1(C)O	i
COc1ccc(C(=O)Nc2c(C(N)=O)oc3ccccc23)cc1OC	i
CCOc1ccc(N2C(=O)S/C(=C\c3ccc(C)o3)C2=O)cc1	34.0%*
c1ccc2c(NCC3CCCO3)ncnc2c1 (stereo not drawn)	i
Cc1ccc(/C=C2\C(=O)Nc3ccc(Br)cc32)o1	30.0%*
CC(=O)Nc1cccc(C(=O)O)c1	i
CCn1c(=O)n(-c2ccc(C)c(C)c2)c2nc(-c3cccc(OC)c3)nc(C(N)=O)c21	i
O=C(CNS(=O)(=O)c1ccc(Br)s1)NCc1cccnc1	i
COc1cc(OC2OC(COC3OCC(O)(CO)C3O)C(O)C(O)C2O)c2c(-c3ccc(O)c(O)c3)cc(=O)oc2c1 (stereo not drawn)	33.0%*
CCS(=O)(=O)N1CCN(c2c(Cl)cccc2[N+](=O)[O-])CC1	i
COc1ccc(N(C(=O)Cc2ccc(OC)c(OC)c2)C2C=CS(=O)(=O)C2)cc1 (stereo not drawn)	i
C=CC(C)(O)CC/C=C(\C)CCC(O)C(C)(C)O (stereo not drawn)	43.0%*
Cc1cccn2c(=O)c3cc(C(=O)Nc4ccccc4C#N)sc3nc12	i
Cc1ccc(N=C2NC(=O)C(Cc3ccccc3)S2)cc1 (stereo not drawn)	i
COc1cc(CN2CCN(Cc3ccccc3)CC2)c([N+](=O)[O-])cc1OC	i
COC(=O)C1=C(NC(=O)c2ccc(OC)cc2OC)CCS1	32.0%*
COc1ccc(-n2nc(C(=O)NC3CC3)c3c4ccccc4n(C)c3c2=O)cc1Cl	i
O=C(CCn1ccc(=O)[nH]c1=O)N1CCCC2(C=Cc3ccccc3O2)CC1 (stereo not drawn)	i
O=C(CN1C(=O)c2ccccc2C1=O)Nc1nc(-c2ccncc2)cs1	36.0%*
CCC1=C(c2ccc(OC)cc2)S(=O)(=O)N(CC(=O)NCc2ccccc2OC)C1=O	i
Clc1ccc(-c2noc([C@@H]3Cc4nc[nH]c4CN3Cc3cccs3)n2)cc1	30.0%*
CCOC(=O)C1(CC2CC2)CCN(Cc2ccc(SC)cc2)CC1	i
Cc1ccccc1N=c1oc2ccc(Cl)cc2cc1C(N)=O	i
Cn1ccnc1SCC(=O)Nc1ccc(Cl)cc1	i
COc1ccc(N(C)C(=O)Cc2c(C(=O)O)[nH]c3ccc(Cl)cc23)c(OC)c1	i
SMILES	ST2 inh
COc1ccc([C@H]2OC[C@H]3[C@@H]2CO[C@@H]3c2ccc(OC)c(OC)c2)cc1OC	i
COc1ccc(/C=C2\C(=O)Nc3ccc(Br)cc32)c(OC)c1OC	i
N[C@@H]1c2ccccc2C2(CCN(C(=O)CCCOc3ccccc3)CC2)[C@H]1O	i
CN(Cc1ccc2cccc(O)c2n1)Cc1noc(C2CCC2)n1	i
CCOc1cc(C2=NS(=O)(=O)c3ccccc3N2)cc(OCC)c1OCC	i
COc1ccc(OC)c(C2CC(=O)N3CN(c4ccc(C)c(C)c4)CSC3=C2C#N)c1 (stereo not drawn)	i
CC1=CC(=O)C=C(C)C1=NOC(=O)/C=C\c1ccccc1	35.0%*
CCC(Sc1nc(C)nc2c1c(=O)n(C)c(=O)n2C)C(=O)O (stereo not drawn)	i
c1ccc(OCCCN2CCOCC2)cc1	i
Cc1ccc(C2=NN(C(=O)CCC(=O)O)C(c3ccc(Br)cc3)C2)cc1 (stereo not drawn)	38.0%*!
Cc1cc(OCC(O)CNC(C)(C)C)ccc1C(C)C (stereo not drawn)	i
Cc1c(C(=O)O)cccc1-c1ccc(/C=C/[N+](=O)[O-])o1	61.0%*
CC1=NN(c2ccc(Cl)c(C(=O)O)c2)C(=O)/C1=C\c1ccc(OCc2ccccc2)cc1	i
Cc1ccc(C)n1-c1ccc(C(=O)O)c(C(=O)O)c1	88.0%*
CCC(=O)Nc1c(C)ccc2nsnc12	i
CCOC(=O)c1nn(CCc2ccc(OC)cc2)c2c1CN(C(=O)c1cc(C)nc(C)n1)CC2	30.0%*
Cc1ccsc1[C@@H]1CCN(C(=O)c2coc3c2C(=O)CCC3)C[C@H]1O	32.0%*
COc1ccc(NC2CCCN(C(=O)/C=C/c3cccc(Cl)c3)C2)cc1OC (stereo not drawn)	i
O=C(c1sc2cc([N+](=O)[O-])ccc2c1Cl)N1CCOCC1	i
Nc1cccc2c1C(=O)N(c1ccc(Cl)cc1)C2=O	i
C=CCN1C(=O)CSc2ccc(C(=O)NC3CCCc4ccccc43)cc21 (stereo not drawn)	i
Cc1cc(C)n2nc(CC(=O)N(Cc3sccc3C)C3CC3)nc2n1	i
CC1CCN(C(=O)CCNC2CCSC2)CC1 (stereo not drawn)	i
CCN(CC)CCNC(=O)CN1C(=O)/C(=C\c2ccc(C(F)(F)F)cc2)Sc2ccccc21	37.0%*
Clc1ccccc1CN1CCc2c([nH]c3ccccc23)C1	i
SMILES	ST2 inh
CC(C)c1nnsc1CN1CCC(N2CCCC2=O)CC1	i
O=C1C(=O)N(CCc2ccccc2)C(c2ccc(Cl)cc2)C1=C(O)c1ccccc1 (stereo not drawn)	i
COc1ccc(C2C(C(=O)Nc3cccnc3)=C(C)Nc3nnnn32)cc1 (stereo not drawn)	i
CCN1C(=O)N(CCc2ccccc2)C2(CCN(Cc3cccc(OC)c3OC)CC2)C1=O	i
O=C(c1cccc([N+](=O)[O-])c1)N1CCOCC1	i
Cc1ccc(S(=O)(=O)N2CCN(S(=O)(=O)c3ccccc3)C2)cc1[N+](=O)[O-]	i
O=C(Nc1ccc(Br)cn1)c1ccc(Cl)cc1[N+](=O)[O-]	i
CC1=NN(c2ccc(Cl)c(C(=O)O)c2)C(=O)/C1=C\c1ccc(Br)cc1	i
Cc1cc(C)c(C(=O)c2ccc(C(=O)N3CCOCC3)cc2)c(C)c1	i
COc1cc(OC)c(/C=C2/C(=O)Nc3ccccc32)c(OC)c1	i
Oc1c(C=NCc2ccc(Cl)cc2Cl)[nH]c2ccc(Br)c(Cl)c12	i
CC(=O)N1c2ccccc2NC2=C(C(=O)CCC2)C1c1ccc(Cl)c(Cl)c1 (stereo not drawn)	i
O=C(Nc1cnn(-c2ccc(C(=O)N3CCC(c4ccccc4F)C3)cc2)c1)c1ccoc1 (stereo not drawn)	i
O=C(NCCc1nc2cccnc2n1-c1ccccc1)Nc1ccc(F)c(Cl)c1	i
COc1ccc(OC)c(N2C(=O)CC(N3CCN(c4ccc(F)cc4)CC3)C2=O)c1 (stereo not drawn)	31.0%*
Cc1cc(NC(=O)NC(=O)c2ccc(C(F)(F)F)cc2)n[nH]1	i
Cc1noc2ncnc(N3CCC(N4CCCC(C(=O)N5CCCC5)C4)CC3)c12 (stereo not drawn)	i
Cc1cccc(NC(=O)c2ccc(Cl)cc2)c1	i
CN(C)C(=O)c1ccc(S(=O)(=O)NCCc2ccc(Cl)cc2)s1	i
CCOc1cc(CN2CCc3ccccc3C2)ccc1OC	i
Cc1cccc(Cn2c(CNS(=O)(=O)c3ccc(Cl)cc3)nc3cccnc32)c1	i
FC(F)(F)COc1nc(Cl)nc(Nc2ccccc2)n1	i
COc1ccccc1C(=O)C1CCCN(C(=O)CN2C(=O)c3ccccc3C2=O)C1 (stereo not drawn)	i
CC12CC(NC(=O)N1c1ccc(Cl)cc1)c1ccccc1O2 (stereo not drawn)	i
O=[N+]([O-])c1ccccc1N1CCN(S(=O)(=O)c2ccc(Cl)c(Cl)c2)CC1	30.0%*
CCC(C)N(Cc1ccncc1)C(=O)c1ccccc1OC(F)F (stereo not drawn)	i
CCN1CCc2c(sc(NC(=O)COc3ccccc3)c2C(=O)OC)C1	i
